Results taken from PubChem BioAssay AID1159580 (chemical genetic matrix, 2015).
“And” between values parts separate entries of the source, which are not always exact repeats. Equal entries are not always repeated. The campaign covered roughly 5,500 compounds. About 2,000 (36%) were called active. Another 18% or so got no clear call; they are omitted. Cut-off read from the data, not from the text of the source: active = normalized growth mostly below about 0.91 (no sharp cut-off); inconclusive = no clear call, values can overlap the other calls; inactive = mostly above about 0.92. The list shows a part of the results.

Assay: chemical genetic growth profiling, strain panel (AID 1159580);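 note: tested at 20 µM; growth read once vehicle control cultures reached saturation at 30 °C; 1 = growth at the plate median or of vehicle wells; lower values mean less growth of the strain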
Conditions: S. cerevisiae deletion strains, growth OD

Measured: normalized growth

CC(=O)N[C@@H](Cc1c[nH]c2ccccc12)C(=O)O
inactive: locus YAL013W, strain DEP1, stronger effect = lower value 1.01 | locus YAL021C, strain ccr4, stronger effect = lower value 0.991 | locus YAL026C, strain drs2, stronger effect = lower value 0.978 | locus YAL030W, strain snc1, stronger effect = lower value 0.999 | locus YBL061C, strain skt5, stronger effect = lower value 0.975 | locus YBR009C, strain hhf1, stronger effect = lower value 1.03 | locus YBR021W, strain FUR4, stronger effect = lower value 0.998 | locus YBR023C, strain chs3, stronger effect = lower value 0.996 | locus YBR171W, strain sec66, stronger effect = lower value 0.977 | locus YBR229C, strain ROT2, stronger effect = lower value 1 | locus YBR231C, strain swc5, stronger effect = lower value 0.981 | locus YBR279W, strain paf1, stronger effect = lower value 0.982 | locus YCL011C, strain gbp2, stronger effect = lower value 0.982 | locus YCL016C, strain dcc1, stronger effect = lower value 0.97 | locus YCL029C, strain bik1, stronger effect = lower value 1.03 | locus YCL061C, strain MRC1, stronger effect = lower value 0.991 | locus YCL069W, strain vba3, stronger effect = lower value 0.979 | locus YCR088W, strain abp1, stronger effect = lower value 0.992 | locus YDL005C, strain med2, stronger effect = lower value 0.971 | locus YDL035C, strain GPR1, stronger effect = lower value 1.01 | locus YDL040C, strain nat1, stronger effect = lower value 0.983 | locus YDL074C, strain BRE1, stronger effect = lower value 1.03 | locus YDL101C, strain DUN1, stronger effect = lower value 1.02 | locus YDL134C, strain PPH21, stronger effect = lower value 0.987 | locus YDL185W, strain tfp1, stronger effect = lower value 1.01 | locus YDL192W, strain arf1, stronger effect = lower value 1.01 | locus YDR001C, strain nth1, stronger effect = lower value 0.992 | locus YDR069C, strain doa4, stronger effect = lower value 0.998 | locus YDR101C, strain arx1, stronger effect = lower value 1.01 | locus YDR137W, strain rgp1, stronger effect = lower value 0.968 | locus YDR150W, strain NUM1, stronger effect = lower value 1 | locus YDR159W, strain sac3, stronger effect = lower value 1.01 | locus YDR162C, strain NBP2, stronger effect = lower value 1.01 | locus YDR195W, strain ref2 0.942 | locus YDR297W, strain sur2, stronger effect = lower value 0.994 | locus YDR318W, strain mcm21, stronger effect = lower value 1.02 | locus YDR334W, strain swr1, stronger effect = lower value 0.981 | locus YDR335W, strain msn5, stronger effect = lower value 0.987 | locus YDR388W, stronger effect = lower value 1.03 | locus YDR392W, strain spt3, stronger effect = lower value 0.988 | locus YDR502C, strain sam2, stronger effect = lower value 1.02 | locus YEL003W, strain gim4, stronger effect = lower value 0.986 | locus YEL037C, strain rad23, stronger effect = lower value 0.986 | locus YEL061C, strain CIN8 (second series), stronger effect = lower value 0.985 | locus YEL061C, strain CIN8, stronger effect = lower value 1 | locus YER015W, strain faa2, stronger effect = lower value 0.991 | locus YER016W, strain bim1, stronger effect = lower value 0.953 | locus YER110C, stronger effect = lower value 1.02 | locus YER111C, strain swi4, stronger effect = lower value 0.971 | locus YER155C, strain BEM2 (second series), stronger effect = lower value 0.982 | locus YER155C, strain BEM2, stronger effect = lower value 0.997 | locus YER167W, strain BCK2, stronger effect = lower value 1.01 | locus YFR010W, strain ubp6, stronger effect = lower value 1 | locus YGL078C, strain dbp3, stronger effect = lower value 1.01 | locus YGL086W, strain mad1, stronger effect = lower value 1.02 | locus YGL167C, strain pmr1, stronger effect = lower value 0.983 | locus YGL173C, strain kem1, stronger effect = lower value 0.985 | locus YGL227W, strain vid30, stronger effect = lower value 0.984 | locus YGL240W, strain doc1, stronger effect = lower value 1.02 | locus YGL248W, strain PDE1, stronger effect = lower value 1.04 | locus YGL253W, strain hxk2, stronger effect = lower value 0.979 | locus YGR078C, strain PAC10, stronger effect = lower value 1.01 | locus YGR135W, strain pre9, stronger effect = lower value 1.03 | locus YGR229C, strain SMI1, stronger effect = lower value 1.01 | locus YGR252W, strain gcn5, stronger effect = lower value 1.02 | locus YHR013C, strain ard1, stronger effect = lower value 0.952 | locus YHR027C, strain rpn1, stronger effect = lower value 0.976 | locus YHR030C, strain SLT2, stronger effect = lower value 1 and 0.996 | locus YHR079C, strain IRE1 (second series), stronger effect = lower value 1.02 | locus YHR079C, strain IRE1, stronger effect = lower value 0.987 | locus YHR094C, strain hxt1, stronger effect = lower value 1.01 | locus YHR129C, strain ARP1, stronger effect = lower value 1 | locus YHR142W, strain chs7, stronger effect = lower value 0.977 | locus YHR200W, strain rpn10, stronger effect = lower value 1.02 | locus YIL066C, strain RNR3, stronger effect = lower value 1 | locus YIL073C, strain SPO22, stronger effect = lower value 1.04 | locus YIL125W, strain kgd1, stronger effect = lower value 1.01 | locus YIR030C, strain dcg1, stronger effect = lower value 1.02 | locus YJL092W, strain hpr5, stronger effect = lower value 0.986 | locus YJL095W, strain BCK1 (second series), stronger effect = lower value 0.996 | locus YJL095W, strain BCK1, stronger effect = lower value 1.05 and 0.998 | locus YJL115W, strain asf1, stronger effect = lower value 0.978 | locus YJL129C, strain trk1, stronger effect = lower value 0.956 | locus YJL134W, strain LCB3, stronger effect = lower value 1.01 | locus YJL154C, strain vps35, stronger effect = lower value 0.968 | locus YJL164C, strain tpk1, stronger effect = lower value 0.988 | locus YJL166W, strain qcr8, stronger effect = lower value 1.01 | locus YJL168C, strain set2, stronger effect = lower value 1.02 | locus YJL187C, strain SWE1 (second series), stronger effect = lower value 1.01 | locus YJL187C, strain SWE1, stronger effect = lower value 0.987 | locus YJR043C, strain POL32, stronger effect = lower value 1.03 | locus YJR066W, strain TOR1, stronger effect = lower value 0.901
